Source: PubChem
Shown are actives, neighbours in structure and some others; about 0.74% of the full set was active somewhere.
DTT redox prof: compounds producing H2O2 with reducing agent – biochemical, NIH compound library profiling, artefact control for MLSCN library redox annotation, primary screen; activation, % at 10 µM; AID 878, 2007; hit rate 0.03% among 200,000; DTT-dependent redox cycling H2O2, phenol red/HRP absorbance; 100% = 100 µM peroxide control, 0% = buffer;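 active = activation of at least 50% relative to the plate's high and low controls in the primary single-dose screen; inactive = activation below 50%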;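 also: compound incubated with DTT at 0.8 mM final as the reducing agent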
LYPLA2 inh: LYPLA2 inhibitors, primary screen, counter-screen for PME1 inhibitor project, biochemical, fluorescence polarization, FP-Rh probe ABPP; Acyl-protein thioesterase 2 (Homo sapiens), O95372; recombinant LYPLA2; inhibition, % at 5.9 µM; hit rate 0.38% among 320,000; AID 2177, 2009;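 active = inhibition above the screen-wide mean plus 3 SD, limit set per campaign, cut at about 26% in these data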
Target sequence (O95372 whole entry, looked up): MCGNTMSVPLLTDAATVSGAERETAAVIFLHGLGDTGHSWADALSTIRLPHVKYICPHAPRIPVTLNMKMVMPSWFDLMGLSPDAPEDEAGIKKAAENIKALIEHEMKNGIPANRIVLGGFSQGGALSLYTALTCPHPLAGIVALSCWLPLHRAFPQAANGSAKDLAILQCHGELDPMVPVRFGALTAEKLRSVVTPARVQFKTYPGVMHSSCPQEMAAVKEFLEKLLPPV
LYPLA1 counter: LYPLA1 inhibitors, primary screen, counter-screen for PME1 inhibitor project, biochemical, fluorescence polarization, FP-Rh probe ABPP; recombinant LYPLA1; inhibition, % at 5.9 µM; Acyl-protein thioesterase 1 (Homo sapiens), O75608; hit rate 0.16% among 320,000;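 active = inhibition above the mean of all tested compounds plus 3 SD, set per campaign, cut at about 14% in these data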;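 also: inhibitors block serine hydrolase probe labeling of LYPLA1 so polarization falls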
Target sequence (O75608 whole entry, looked up): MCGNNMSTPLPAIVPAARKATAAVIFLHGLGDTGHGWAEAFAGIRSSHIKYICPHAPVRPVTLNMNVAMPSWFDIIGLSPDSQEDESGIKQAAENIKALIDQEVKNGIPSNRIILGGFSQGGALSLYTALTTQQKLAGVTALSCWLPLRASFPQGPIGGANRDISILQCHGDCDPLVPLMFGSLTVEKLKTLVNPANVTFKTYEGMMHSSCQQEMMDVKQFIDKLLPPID
p97 inhibitor: inhibitors of human p97 ATPase, primary screen, biochemical; recombinant p97 ATPase, Kinase-Glo ATP luminescence, 3 h; inhibition, % at 8 µM; hit rate 0.42% among 220,000; in the data active = inhibition above about 15%
DTT redox conf: redox cycling H2O2 generation, confirmed | shares compounds with DTT redox prof | DTT-dependent redox cycling H2O2, phenol red-HRP absorbance | hit rate 40% among 60 | EC50, µM;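 active = EC50 under a set limit for hydrogen peroxide production with the reducing agent DTT present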
p97 inh conf: p97 ATPase inhibitors, retest, confirmation, biochemical; shares compounds with p97 inhibitor; recombinant p97 ATPase, Kinase-Glo ATP luminescence; inhibition, % at 8 µM; hit rate 44% among 760;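 active = percent inhibition of p97 ATPase above a set limit, the primary screen's mean plus 3 SD, cut at about 15% in these data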
Large screens that a line does not name were inactive (follow-up assays come after a bar, where shown).

COc1ccc(O)c(/C=N/NC(=O)c2ccc(CSc3nc(C)cc(C)n3)cc2)c1	none
COc1ccc(-c2[nH]ncc2CN(CCO)CC23CC4CC(CC(C4)C2)C3)c(OC)c1	none
Cc1cc(/C=C(/C#N)c2nc3ccccc3[nH]2)c(C)n1-c1ccccc1C(=O)O	none
CCC(C)NC(=O)/C=C1\Sc2ccccc2NC1=O (centres undefined)	none
CC(C)c1nc2sc3c(=O)[nH]cnc3c2c2c1CCCC2	p97 inhibitor 16 (no result: DTT redox prof) | p97 inh conf 20
Cc1cc(C)n(CCNC(=O)c2cc(COc3ccc4ncccc4c3)on2)n1	none (no result: DTT redox prof)
O=C(COc1ccc(Cl)cc1Br)NCC(c1ccco1)N1CCCC1 (centres undefined)	none (no result: DTT redox prof, p97 inhibitor)
CCN1CCN(C(=O)/C=C/c2ccc([N+](=O)[O-])cc2)CC1	none
Cc1ccc(/C=C2/SC(=O)NC2=S)o1	p97 inhibitor 26 (no result: LYPLA2 inh, LYPLA1 counter) | p97 inh conf inactive
O=C(Nc1cccc(NC(=O)c2ccco2)c1)c1ccc2c(c1)OCCO2	p97 inhibitor 17 | p97 inh conf inactive
COc1ccc(-c2noc3c2-c2nc(-c4ccc(Br)cc4)sc2CC3)cc1	none (no result: DTT redox prof, p97 inhibitor)
COC(=O)CCCC1=CC2=CC(=O)C(C)(OC(=O)c3cnc4ccccc4n3)C(=O)C2=CO1 (centres undefined)	LYPLA1 counter 20.2 (no result: DTT redox prof, p97 inhibitor)
O=C1C=C(N(CCO)Cc2ccccc2)c2ccccc2C1=O	DTT redox prof 129.0 (no result: LYPLA2 inh, LYPLA1 counter) | DTT redox conf 3.11
O=c1cc(-c2ccccc2)[nH]c2nc3ccccc3n12	none
O=C(COC(=O)c1ccccc1OCc1ccccc1Cl)NC1CC1	DTT redox prof 87.7 | DTT redox conf inactive
Cc1ccc(S(=O)(=O)/N=C2/C=C(Sc3ncn[nH]3)C(=O)c3ccccc32)c(C)c1	DTT redox prof 83.3, LYPLA2 inh 31.0 | DTT redox conf 12.5
CCOC(=O)c1c2c(n(C)c1COC)C(=O)C(=O)c1ccc(Br)cc1-2	DTT redox prof 343.3 | DTT redox conf inactive
CNc1ccc(Br)cc(C(=O)/C=C/c2ccc3c(c2)OCO3)c1=O	p97 inhibitor 14.7
O=C(Cn1cc(C(F)(F)F)ccc1=O)NCCc1ccc(Cl)cc1Cl	none
O=[N+]([O-])c1cccnc1Sc1ccc(Cl)cc1	none (no result: DTT redox prof, p97 inhibitor)
Cc1ccc(C)c(S(=O)(=O)Nc2cc(SCC(=O)O)c(O)c3ccccc23)c1	DTT redox prof 101.2, LYPLA2 inh 35.0 | DTT redox conf inactive
O=C1C(Nc2ccccc2)=C/C(=N/S(=O)(=O)c2cccs2)c2ccccc21	DTT redox prof 102.3 | DTT redox conf inactive
O=[N+]([O-])c1ccc(NCCCNS(=O)(=O)c2ccc(Cl)cc2)c(Cl)c1	LYPLA2 inh 26.5
CN(C)CCOC(=O)CCCCCCCCC(=O)OCCN(C)C	none (no result: DTT redox prof)
COc1ccc(CNc2ncnc3c2[nH]c2ccccc23)cc1	p97 inhibitor 16 (no result: DTT redox prof) | p97 inh conf 20
COc1cc(NC(=O)c2ccc([N+](=O)[O-])o2)ccc1NC(=O)c1cccs1	none
CCCc1nc2c(=O)n(C)c(=O)nc-2n(C)n1	DTT redox prof 127.5, p97 inhibitor 31.6 (no result: LYPLA2 inh, LYPLA1 counter) | DTT redox conf 1.51 | p97 inh conf 29.2
O=C(Oc1ccc(Nc2ncnc3ccccc23)cc1)c1cccnc1	none (no result: LYPLA2 inh, LYPLA1 counter)
Cc1ccc(Oc2ccccc2NC(=O)C2=COCCO2)cc1	none (no result: DTT redox prof, p97 inhibitor)
CC(C)(C)c1ccc(C(=O)N2CCC(C(=O)NC3CC3)CC2)cc1	none (no result: DTT redox prof, p97 inhibitor)
N#C/C(=C(/O)CSc1ccccc1C(=O)O)c1nc2ccccc2s1	p97 inhibitor 16.3
O=C(COC(=O)c1ccc([N+](=O)[O-])s1)Nc1ncc(C(F)(F)F)cc1Cl	DTT redox prof 86.0 | DTT redox conf inactive
Cc1noc(C)c1C(=O)N(C)CC(=O)Nc1ccc(F)c(F)c1F	none (no result: DTT redox prof, p97 inhibitor)
CC(=O)c1c(C)[nH]c(C(=O)COC(=O)c2ccc(Cl)nc2)c1C	none (no result: DTT redox prof, p97 inhibitor)
C[n+]1cccc2c(Br)ccc([O-])c21	p97 inhibitor 45 (no result: DTT redox prof) | p97 inh conf inactive
COC(=O)c1ccccc1NC1=C/C(=N\S(=O)(=O)c2ccc(C(=O)O)cc2)c2ccccc2C1=O	LYPLA2 inh 26.4 (no result: DTT redox prof, p97 inhibitor)
CC1=NN(c2ccc(Cl)cc2)C(=O)C1C(c1cccc(O)c1)c1c(C)[nH]n(-c2ccc(Cl)cc2)c1=O (centres undefined)	p97 inhibitor 17 | p97 inh conf inactive
COc1cccc(-c2cc(C(F)(F)F)n3nc(C(=O)Nc4c(C)n(C)n(-c5ccccc5)c4=O)cc3n2)c1	none
COc1cccc(NC(=O)C(OC(=O)c2ccc([N+](=O)[O-])o2)c2ccccc2)c1 (centres undefined)	DTT redox prof 91.5 | DTT redox conf inactive
O=C(O)CSc1cc(NS(=O)(=O)c2cccc([N+](=O)[O-])c2)c2ccccc2c1O	p97 inhibitor 27 (no result: DTT redox prof, LYPLA2 inh, LYPLA1 counter) | p97 inh conf 40
Cc1cc(C)nc(SCc2ccc(C(=O)N/N=C/c3cccc(O)c3O)cc2)n1	p97 inhibitor 14.6
O=C1C2CCCCN2C(=O)N1CCCN1CCN(c2ccc(F)cc2)CC1 (centres undefined)	none (no result: DTT redox prof, p97 inhibitor)
CS(=O)(=O)c1cnc(-c2cccnc2)nc1N	none
Cc1ccc(NC(=O)CN2C(=O)S/C(=C/c3ccncc3)C2=O)cc1	none (no result: DTT redox prof, p97 inhibitor)
Cc1ccccc1NC(=O)Cn1nnc2sc3c(c2c1=O)CC(C)(C)OC3	none (no result: DTT redox prof)
CCCCOc1ccc(OC(=O)c2cccnc2)cc1	none
C=CCn1c(Cc2ccc(OC)cc2)nnc1SCC(=O)NCCc1ccccc1	DTT redox prof 109.4 | DTT redox conf inactive
CC(C)c1ccc(S(=O)(=O)/N=C2/C=C(Sc3ncn[nH]3)C(=O)c3ccccc32)cc1	DTT redox prof 93.0, LYPLA2 inh 36.3, p97 inhibitor 22.3 | DTT redox conf 13
C=C1c2cccc(O)c2C(O)=C2C(=O)[C@]3(O)C(O)=C(C(N)=O)C(=O)[C@@H](N(C)C)[C@@H]3[C@@H](O)[C@H]12	p97 inhibitor 63 | p97 inh conf inactive
COc1ccc(OC)c(-c2cc(C3CCN(C(=O)OC(C)(C)C)CC3)[nH]n2)c1	none
Cc1ccc(C)c(NC(=O)CN(C)C(=O)C2COc3ccccc3O2)c1 (centres undefined)	none (no result: DTT redox prof, p97 inhibitor)
CC(C)(C)OC(=O)NCCCCC1=CC2=CC(=O)C(C)(OC(=O)c3cnc4ccccc4n3)C(=O)C2=CO1 (centres undefined)	LYPLA1 counter 16.7 (no result: DTT redox prof, p97 inhibitor)
